Source: PubChem BioAssay (several laboratories)
FadD28 binding: inhibitors of FadD28 bisubstrate probe binding, primary screen, biochemical, fluorescence polarization, single point. inhibition, % at 12.5 µM. 0.22% of 360,000 active. AID 588549, 2011; in the data active means inhibition above about 8.5%, passing the limit was not always enough; inconclusive means no clear call, values can overlap the other calls
Mtb UGM inh: M. tuberculosis UGM enzyme inhibitors, primary screen, biochemical, fluorescence polarization, single point; UDP-galactopyranose mutase (Mycobacterium tuberculosis (strain ATCC 25618 / H37Rv)), …; purified UGM, fluorescence polarization probe displacement; inhibition, % at 10 µM; 0.06% of 320,000 active; in the data active means inhibition above about 10%, passing the limit was not always enough; inconclusive means no clear call, values can overlap the other calls
Mtb FBA inh: Mtb FBA enzyme inhibitors, primary screen, biochemical, fluorescence, strain H37Rv; purified M. tuberculosis FBA, fluorescence read-out; 2.3% of 360,000 active; Fructose-bisphosphate aldolase (Mycobacterium tuberculosis (strain ATCC 25618 / H37Rv)), …; inhibition, % at 1 µM; AID 588726, 2011; in the data active means inhibition above about 27%;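 further: 0% = vehicle and 100% = reference inhibitor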
Target sequence (P9WQA3 whole entry, looked up): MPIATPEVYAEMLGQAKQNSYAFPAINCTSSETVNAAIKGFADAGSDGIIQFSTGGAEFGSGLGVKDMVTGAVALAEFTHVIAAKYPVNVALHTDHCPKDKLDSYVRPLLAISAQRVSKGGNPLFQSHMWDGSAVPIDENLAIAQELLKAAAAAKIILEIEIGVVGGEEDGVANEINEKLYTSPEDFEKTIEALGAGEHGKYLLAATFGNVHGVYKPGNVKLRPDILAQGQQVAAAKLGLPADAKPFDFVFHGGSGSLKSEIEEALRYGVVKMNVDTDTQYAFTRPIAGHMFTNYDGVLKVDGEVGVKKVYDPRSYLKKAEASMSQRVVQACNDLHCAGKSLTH
GDH-TPI inh: GDH-TPI coupling enzyme inhibitors, primary screen, artefact control for M. tuberculosis FBA inhibitor project, biochemical, absorbance, full deck; GDH-TPI coupled enzyme counterscreen, NADH absorbance; 1.2% of 360,000 active; inhibition, % at 4.8 µM; AID 588335, 2011; in the data active means inhibition above about 30%;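 further: 0% = DMSO wells and 100% = wells lacking the enzyme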
Rv3671c inh: Rv3671c serine protease inhibitors, primary screen, biochemical, fluorescence polarization, M. tuberculosis H37Rv; inhibition, % at 5.96 µM; P9WHR9; 0.048% of 320,000 active; in the data active means inhibition above about 38%;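 further: extracellular domain of Rv3671c used as enzyme; 0% = enzyme with DMSO and 100% = no enzyme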
Mtb betalactam: beta-lactam sensitization of Mtb H37Rv, H37Rv | AID 434955, 2010 | inhibition, % at 25 µM | M. tuberculosis H37Rv growth with meropenem, percent inhibition | 0.27% of 330,000 active; call rule not given here;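 further: growth measured after seven days incubation then overnight dye step; 0% = bacteria only wells and 100% = bacteria with antibiotic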
Numbers without * were called inactive; ? = inconclusive; · = no result given; + = active, no number. Most compounds without a hit are left out; they make up all but 3.7% or so of the library.

SMILES	FadD28 binding	Mtb UGM inh	Mtb FBA inh	GDH-TPI inh	Rv3671c inh	Mtb betalactam
COC(=O)c1ccc(/C=C/c2c(-c3ccc(OC)cc3)oc3ccc(N4CCOCC4)cc23)cc1	0	-2	13	0	-14	96
COc1ccc(-c2nc3nc(SC)nn3cc2C)cc1F	-4	0	16	1	-10	-3
Cc1ccc2[nH]cc(C(=O)NCc3cccs3)c(=O)c2c1	-6	2	0	-4	2	-2
CC(=O)c1ccc(-c2cnc3c(NC=O)cc(-c4cnn(C)c4)cn23)cc1	-2	·	13	28	·	·
CCc1cccc(CC)c1NC(=O)CN1C2CCCC1CC(NC(=O)Nc1cccc(OC)c1)C2 (configuration not stated)	-1	2	4	4	0	86
CCCn1c2ccccc2c2nnc(SCC(=O)OC)nc21	0	3	1	12	-3	9
O=C(c1cccc(Cl)c1)N1CCC2CC1c1cc(N3CCOCC3)ccc12 (configuration not stated)	-4	·	-3	-15	·	·
CCCCN(C(=O)CC1CCCCC1)c1c(N)n(CCCC)c(=O)[nH]c1=O	1	·	6	15	·	·
O=C(NN=Cc1ccc(N(CCCl)CCCl)cc1Cl)c1cccnc1	-2	·	8	72*	·	·
O=C(N/N=C/c1ccc(O)c(O)c1O)/C(=C/c1ccc([N+](=O)[O-])cc1)NC(=O)c1ccccc1	1	-1	-10	37*	13	4
COc1ccc(OC)c(N=CC2=C(O)CC(C)(C)CC2=O)c1	-2	0	3	39*	-10	25
O=C(NCCN1C(=O)S/C(=C\c2ccc(OC(F)F)cc2)C1=O)C1=COCCO1	0	-1	4	41*	3	1
Cc1c(C)c2ccc(O)c(CN3CCCC3)c2oc1=O	-2	0	+	12	0	-1
Cc1c(C(=O)OCC(=O)N2CCCC(C)C2)oc2ccccc12 (configuration not stated)	-2	0	6	-7	8	2
COc1cc(C(=O)NCCN2C(=O)S/C(=C\c3cccs3)C2=O)cc(OC)c1OC	1	-1	-3	17	6	-7
COc1ccc(NC(=O)Cn2c(=O)oc3cc(S(=O)(=O)N4CCCC4)ccc32)c(OC)c1	0	3	0	-4	5	-5
CC(C)(C)c1ccc(C(=O)N2CCC2(C)C(=O)Nc2cccc3ccccc23)cc1 (configuration not stated)	-4	·	-3	4	·	·
CCOc1cccc(C2C(C(=O)c3ccc(C)o3)=C(O)C(=O)N2c2nccs2)c1 (configuration not stated)	-3	16*	0	-1	6	-7
CCC1(C)Cc2ccccc2-c2nc(NCCO)n(-c3ccccc3)c(=O)c21 (configuration not stated)	-1	1	176*	13	-1	-19
COc1ccccc1-c1cccc2nccn12	-1	·	128*	6	·	·
CS(=O)(=O)N(CCc1ccccc1)CC(=O)N1CCCCCC1	-3	·	0	-2	·	·
Cc1ccc(C(O)c2ncc(-c3ccccc3C)[nH]2)cc1F (configuration not stated)	-1	·	-3	6	·	·
Cc1ccc(NC(=O)CSc2nnc(CNC(=O)c3c(F)cccc3Cl)o2)cc1	-2	0	3	0	7	-8
N#C/C(=C/c1ccc(CNC(=O)C(=O)Nc2cc(Cl)cc(Cl)c2)o1)C(=O)NCc1cccnc1	-1	0	0	-4	-22	5
O=C(CSc1nccc(=O)[nH]1)N1N=C2/C(=C/c3ccco3)CCCC2C1c1ccco1 (configuration not stated)	-1	1	1	12	-4	0
SMILES	FadD28 binding	Mtb UGM inh	Mtb FBA inh	GDH-TPI inh	Rv3671c inh	Mtb betalactam
O=C1NN(c2ccc(Cl)cc2)C(=O)/C1=C\c1ccc(-c2cccc(C(=O)O)c2)o1	23*	·	-13	7	·	·
CC1(C(=O)Nc2ccc(F)cc2F)CCN1C(=O)Cc1ccccc1 (configuration not stated)	0	·	3	12	·	·
O=C(N/N=C/c1c(O)n(Cc2ccc(F)cc2)c(=O)[nH]c1=O)c1ccccc1O	19*	1	12	51*	-31	4
Cc1c(NC(=O)c2ccccc2N)cccc1C(=O)O	-5	0	14	-1	-2	12
COC(=O)c1ccc(C(=O)OC)c(NC(=S)N2CCN(c3ccccc3)CC2)c1	-1	-2	30*	16	7	6
O=C(O)C1Nc2ccc(Br)cc2C2C=CCC12 (configuration not stated)	27*	5	-2	-3	16	-7
O=C(c1ccco1)N1CCN(C(=O)c2cc(-c3ccccc3)nc3ccccc23)CC1	0	0	-1	5	3	-3
CC(C)n1nnnc1SCC(=O)N1CCN(Cc2ccc3c(c2)OCCO3)CC1	·	-1	0	0	5	-1
COc1ccc(-c2nnc(-c3ccc(N(C)C)cc3)o2)cc1	0	2	18	22	-10	50
CN(C)c1ccc(C=NNc2nc3c([nH]2)c(=O)n(C)c(=O)n3C)cc1	-1	·	15	47*	·	·
COCCCNc1nc2nonc2nc1N(C)CC1CCCN1C (configuration not stated)	-1	-2	1	36*	2	-4
CS(=O)(=O)c1ccc(-c2sc3ccccc3c2C#CCCO)cc1	-4	4	17	32*	-5	24
CCOc1ccc(N2CC(C(=O)Nc3cccc(S(=O)(=O)N4CCOCC4)c3)CC2=O)cc1 (configuration not stated)	1	·	0	6	·	·
COC(=O)c1ccc(COc2ccc(/C=N/Nc3cccc(C(=O)O)c3)cc2)cc1	11*	1	2	8	-1	63
O=C(NCC(=O)N1CCCC(C(F)(F)F)C1)c1cccs1 (configuration not stated)	-1	·	5	1	·	·
O=C(CCNC(=O)c1ccco1)NNC(=O)c1ccc(Br)cc1	-3	·	5	2	·	·
CCc1cccc2c(C(=O)COC(=O)[C@@H]3CC(O)CN3S(=O)(=O)c3ccccc3[N+](=O)[O-])c[nH]c12 (some centres not stated)	11*	-1	3	8	-3	7
Cc1ccc(-c2nn(-c3ccccc3)cc2C(=O)O)o1	·	-1	·	·	8	3
Cc1ccc(N(CC(=O)Nc2ccc(-c3nc4ccc(C)cc4s3)cc2)S(C)(=O)=O)cc1	-6	1	18	38*	-9	9
Cc1noc(/C=C/N(C)C)c1S(=O)(=O)N1CCC(C(=O)NC(C)(C)C)CC1	0	-1	-3	41*	3	-9
Cc1cc(=O)oc2cc(OC(=O)c3cncc(Br)c3)ccc12	-2	0	+	-3	4	56
COc1ccccc1NS(=O)(=O)c1cccc(C(=O)N/N=C/c2ccc(N3CCOCC3)cc2)c1	-1	4	1	34*	0	-2
O=S(=O)(Nc1nc2ccccc2nc1NCc1ccco1)c1ccc(F)cc1	0	0	12	34*	-5	-4
